# EPAC2 ag: EPAC2 (human) agonism; Q8WZA2; EPAC2 activation, biochemical qHTS; response scale: 100% = 6.5 mM cAMP response; 360,000 tested, 0.079% active; Potency, µM (series often up to 154 µM), for inactives: at the highest dose activation, most hits filed as activators; AID 720711; note: nearly all actives have a fitted effect of over 50% in size
#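 Exchange assay: 100 nM EPAC2 with 250 nM Rap1B-BODIPY-GDP and 50 uM GDP. Fluorescence (ex 480/em 540 nm) read every 5 min for 30 min at room temperature. Data normalized to 6.5 mM cAMP as agonist control.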
# USP1 inh: inhibitors of human USP1/UAF1 deubiquitinase | recombinant USP1/UAF1, Ub-Rhodamine cleavage fluorescence | Potency, µM (series often up to 57.1 µM), for the others: at the top dose activity change, negative = inhibition, actives largely listed as inhibitors | 390,000 tested, 0.23% active; note: % is set by controls: 0 for no effect and ±100 for the full control effect; nearly all actives have a fitted effect of over 60% in size
#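 High-throughput fluorogenic screen: 1nM USP1/UAF1 complex, Ub-Rho substrate 150nM final, 50mM HEPES pH 7.8 with 0.5mM EDTA, 0.1 mg/ml BSA, 1mM TCEP and 0.01% Tween-20.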
# EPAC1 ag: agonists of human EPAC1. O95398. EPAC1 agonist qHTS, biochemical assay; response scale: 100% = response to 6.5 mM cAMP. Potency, µM (series often up to 154 µM), without a hit: at the highest dose activation, usual class: activators. 360,000 tested, 0.073% active. AID 720707; note: nearly all actives have a fitted effect of over 60% in size
#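 Compounds were pinned as a concentration titration into mixtures of EPAC1 (100 nM), BODIPY-GDP-loaded Rap1B (250 nM) and GDP (50 uM). After 5 min at room temperature, fluorescence was followed for 30 min; activity was scaled to 6.5 mM cAMP.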
# EPAC1 antag: antagonists of human EPAC1; O95398; EPAC1 GEF assay, Rap1b-BODIPY-GDP exchange fluorescence; Potency, µM (top dose mostly 115 µM), for inactives: at the highest dose activity change, negative = inhibition, most hits filed as inhibitors; 360,000 tested, 0.14% active; AID 720709;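 note: plate controls were vehicle for no effect and positive control for full effect; nearly all actives have a fitted effect of over 50% in size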
# VDR inh: inhibitors of human vitamin D receptor. P11473. VDR-SRC2-3 peptide fluorescence polarization, 2 h. Potency, µM, without a hit: max response, negative = inhibition, hits mostly inhibitors. 400,000 tested, 0.93% active; note: % is set by controls: 0 for no effect and ±100 for the full control effect
# Target sequence (P11473 whole entry, looked up): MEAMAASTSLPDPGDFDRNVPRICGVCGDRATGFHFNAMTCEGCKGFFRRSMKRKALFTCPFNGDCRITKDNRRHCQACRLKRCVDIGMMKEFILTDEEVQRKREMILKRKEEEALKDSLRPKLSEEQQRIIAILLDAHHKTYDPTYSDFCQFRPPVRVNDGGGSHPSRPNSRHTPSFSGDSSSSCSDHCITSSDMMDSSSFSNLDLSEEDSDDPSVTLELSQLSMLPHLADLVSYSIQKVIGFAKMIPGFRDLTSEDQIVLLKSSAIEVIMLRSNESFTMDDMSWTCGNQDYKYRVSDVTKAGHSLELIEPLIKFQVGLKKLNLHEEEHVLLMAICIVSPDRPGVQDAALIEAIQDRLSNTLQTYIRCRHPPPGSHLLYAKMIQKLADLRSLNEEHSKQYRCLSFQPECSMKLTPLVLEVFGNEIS
#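 Signal is fluorescence polarization, reporting how far test compounds block the interaction of VDR with the SRC2-3 coregulator peptide after a 2 h room-temperature incubation.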
# EPAC2 antagonist: EPAC2 (human) antagonism; Q8WZA2; EPAC2 GEF exchange of Rap1B-BODIPY-GDP, fluorescence; Potency, µM (series often up to 114 µM), inactives show at the highest dose activity, negative = inhibition, most hits filed as inhibitors; 360,000 tested, 0.18% active; note: % is set by controls: 0 for no effect and ±100 for the full control effect; nearly all actives have a fitted effect of over 45% in size
# Numbers without * were called inactive; ? = inconclusive; . = no result given; ! = not active in a repeat. The list is not random: actives were taken first. Their share in the collection is about 1.2%. Calls come from the whole dose curve; as a rule, active = well fitted curve in the direction sought with a large enough effect; inconclusive = small, poorly fitted or top-dose-only effect, or another doubt; inactive = no such curve, though single readings can be large; an effect the other way counts as inactive or inconclusive. Potency is the fitted concentration of half-maximal effect.
SMILES,EPAC2 ag,USP1 inh,EPAC1 ag,EPAC1 antag,VDR inh,EPAC2 antagonist
CCCCCCc1cc2cc(-c3nnc(-c4ccccc4O)o3)c(=O)oc2cc1O,?,8.9µM*,?,39%,8%,71%
Nc1cccc2nsnc12,12%,?,-1%,-9%,2%,-1%
Cn1sccc1=O,5%,?,3%,1%,16µM*,10%
CC1(C)C[C@](C)(C(=O)c2ccccc2)C=C1c1ccccc1,.,.,.,.,8%,.
CCOC(=O)/C(C#N)=C1\CC2CCC1(C)C2(C)C (stereo unspecified),14%,5%,5%,-11%,79µM*,-28%
Cc1ccc(C(=O)Oc2oc(-c3ccccc3)nc2C=Nc2ccc(N(C)C)cc2)cc1,-167%,-1%,-5%,10%,-21%,42%
NC(=O)N/N=C/c1c(F)c(F)c(F)c(F)c1F,0%,-16%,-5%,9%,25µM*,3%
Nc1ccccc1S(=O)(=O)c1ccccc1N,0%,-4%,2%,3%,-3%,0%
COc1ccc2c(c1OC)C(=O)N1c3ccccc3N=C(c3ccc([N+](=O)[O-])cc3)CC21 (stereo unspecified),-3%,-10%,0%,12%,89µM*,-11%
COc1cccc(NC2c3ccccc3C(=O)N2Cc2ccco2)c1 (stereo unspecified),7%,-13%,0%,-19%,-26%,-13%
Nc1c(N=Nc2ccc(-c3ccc(N=Nc4cc(S(=O)(=O)O)c5ccccc5c4N)cc3)cc2)cc(S(=O)(=O)O)c2ccccc12,.,.,.,.,28µM*,.
CC(C)CC1C(=O)N(Cc2cn(CCC3OCCCO3)nn2)CCS(=O)(=O)N1Cc1ccc(-c2ccc(F)cc2)cc1 (stereo unspecified),0%,-5%,1%,-7%,.,22µM*
O=C(CS(=O)(=O)Cc1ccccc1)Nc1ccc(Br)cc1F,-2%,-5%,2%,-1%,-24%,-2%
CCOC(=O)/C(=C/C1=CC(=C/N(C)C)/C(=O)O1)C(C)=O,26%,32µM*,25%,34%,4%,40%
NCCCCCCNc1nc2c(N)ncnc2n1[C@@H]1O[C@@H]2COP(=O)(O)O[C@H]2[C@H]1O,.,.,.,.,10%,.
CCOC(=O)NCCOc1ccc(Oc2ccccc2)cc1,.,.,.,.,-8%,.
COc1ccc(/C(N)=N/OC(=O)c2ccc(C)c([N+](=O)[O-])c2)cc1,10µM*,-18%,-4%,-4%,-2%,5%
Cc1nc2c3ccccc3n(Cc3ccccc3F)c2s1,12%,-17%,7%,-15%,45µM*,?
CCC(C)c1cc([N+](=O)[O-])cc([N+](=O)[O-])c1OC(=O)OC(C)C (stereo unspecified),.,.,.,.,11µM*,.
COc1ccc2c(c1)O[C@@H](c1ccc3c(c1)OCO3)[C@H](OC(=O)N[C@H]1CCCc3ccccc31)C2=O,.,.,.,.,26%,.
COC(=O)C1=C(C)N(Cc2ccc(C)cc2)C(=O)/C1=C\c1cc(OC)c(OC)c(OC)c1,8%,-25%,-1%,-2%,50µM*,1%
O=C(CCl)N1c2ccccc2Oc2ccc3ccccc3c21,2%,22µM*,?,83%,20µM*,1%
NC(CC(=O)Nc1ccc(Oc2cc(F)c(F)cc2Br)cc1)C(=O)O (stereo unspecified),.,.,.,.,-8%,.
N#CC(C#N)=C(N)/C(C#N)=C/c1cc(O)c(O)c(O)c1,0%,-26%,-4%,?,40µM*!,-22%
Cc1ccc(C(=O)Nc2nnc(SCc3cc(=O)n4ccc(C)cc4n3)s2)cc1,.,?,.,.,16%,.
SMILES,EPAC2 ag,USP1 inh,EPAC1 ag,EPAC1 antag,VDR inh,EPAC2 antagonist
CCC(O)c1nc2ccccc2n1CCOc1cc(C)cc(C)c1 (stereo unspecified),.,-24%,.,.,3%,.
CCc1cccc(NC(=O)COC(=O)/C=C/c2cccs2)c1,-2%,-23%,112µM*,-15%,-28%,4%
Cc1ccc(S(=O)(=O)Nc2c(O)ccc3ccccc23)cc1,3%,-13%,1%,-7%,32µM*,-11%
O=C(NC(NNc1ccc([N+](=O)[O-])cc1)(C(F)(F)F)C(F)(F)F)c1ccc(Cl)cc1,17%,-16%,0%,-10%,79µM*,-4%
COC(=O)/C=C/C(C)=C/C=C/C(C)=C/C=C/C=C(C)/C=C/C=C(C)/C=C/C(=O)O,.,.,.,.,89µM*,.
C[C@H]1CCC[C@]2(C)C[C@H]3OC(=O)C(CN4CCCCCC4)[C@H]3C=C12 (stereo partly specified),5%,-17%,-1%,-9%,-6%,3%
CCCCC/C=C\C/C=C\CCCCCCCCCC(=O)NC(C)C(=O)O (stereo unspecified),.,.,.,.,-9%,.
Cc1cc(NC(=O)CSCC(=O)Nc2ccccc2Oc2ccccc2)no1,-3%,-4%,0%,-20%,0%,-4%
Cc1ccc(NC(=O)CC2SC(=O)N(c3ccccc3)C2=O)cc1 (stereo unspecified),-6%,-21%,3%,-2%,28µM*,5%
COc1cccc(-c2cc(C(F)(F)F)c(C#N)c(=O)[nH]2)c1,-1%,-11%,-11%,4%,71µM*,-21%
COc1cccc2nc3cc(C)c(C)cc3nc12,3%,?,6%,0%,22µM*,6%
Cc1ccc(-c2[nH]ncc2CNCc2ccccc2)cc1,.,.,.,.,-29%,.
NC(Cc1ccc(Cl)cc1)C(=O)O (stereo unspecified),.,.,.,.,2%,.
O=C(/C=C/c1ccccc1)COC(=O)c1ccccc1,9%,-11%,6%,-22%,10µM*,?
CCOC(=O)c1ccc(S(=O)(=O)N2CCN(c3nc(-c4ccccc4)nc4ccccc34)CC2)cc1,.,.,.,.,15%,.
O=C(CCN1CCC(c2ccccc2)C1)c1ccc2c(c1)OCCO2 (stereo unspecified),-2%,16%,-11%,-19%,14µM*,10%
COc1ccc(-c2nnc(SCC(=O)Nc3cccc(C(F)(F)F)c3)nc2-c2ccc(OC)cc2)cc1,.,-35%,.,.,-4%,.
